PNC inhibitor – High Content Assay for Compounds that inhibit the Assembly of the Perinucleolar Compartment; PC3M PTB-GFP, PNC prevalence imaging, 16 h; stronger effect = lower value; activity change (PNC), negative = inhibition, % at 10 µM; hit rate 3.1% among 140,000;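 active = readout at or below -70, meaning at least 70% loss of cells showing the perinucleolar compartment, a nuclear body marking cancer cells; inconclusive = readout between -30 and a set limit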;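 note: plate controls were DMSO wells for no effect and camptothecin positive control wells for full effect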
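PC3M cells stably expressing PTB-GFP, 750–1000 cells/well, treated 16 h at 37 °C with compound (23 nl of library stock), in duplicate. After paraformaldehyde fixation and Hoechst stain, imaged at 20x; PNC prevalence scored by image analysis.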
ALDH1A1 inh – qHTS Assay for Inhibitors of Aldehyde Dehydrogenase 1 (ALDH1A1); Purified ALDH1A1, NADH fluorescence, propionaldehyde substrate; Aldehyde dehydrogenase 1A1 (Homo sapiens), P00352; hit rate 7.3% among 220,000; AID 1030, 2008; Potency, µM (top dose mostly 75.3 µM), for inactives: top-dose activity, negative = inhibition, hits mostly inhibitors;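 note: potency is the fitted concentration of half-maximal effect; plate controls were no enzyme wells and a reference inhibitor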
12-hLO inh – qHTS Assay for Inhibitors of 12-hLO (12-human lipoxygenase); hit rate 0.12% among 150,000; Potency, µM (titrated, usually from 57.1 µM), without a hit: at the highest dose activity change, negative = inhibition, usual class: inhibitors; AID 1452, 2008; purified 12-hLO, xylenol orange hydroperoxide absorbance; active = well fitted inhibition curve with a large enough effect; inconclusive = small, poorly fitted or top-dose-only effect; note: potency is the fitted concentration of half-maximal effect; nearly all actives have a fitted effect of over 55% in size
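Hydroperoxide formation by human 12-lipoxygenase from 40 uM arachidonic acid was followed colorimetrically via ferric-xylenol orange complex, using the 573/405 nm absorbance ratio. Enzyme concentration was 150 nM, with 30 min reaction at room temperature.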
Lamin A splicing – qHTS Assay for Modulators of Lamin A Splicing. Potency, µM (titrated, usually from 46.1 µM), for the others: top-dose ratio change, negative = inhibition, actives largely listed as inhibitors. hit rate 0.01% among 200,000. HeLa LMNA splicing GFP/RFP minigene ratio, 48 h; active = well fitted inhibition curve with a large enough effect in the signal ratio, with a control signal flat, not every such curve was filed as active; inconclusive = small, poorly fitted or top-dose-only effect, or effect the other way, or a change in a side signal; the % refers to the signal ratio; note: potency is the fitted concentration of half-maximal effect
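Read-out is the ratio of GFP to DsRed2 object intensity, acquired by 488 nm laser-scanning cytometry on HeLa lamin A-EGFP minigene reporter cells. Compound incubation 48 hrs at 37 °C in Opti-MEM with 2% FBS; DMSO 0.5% final.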
HPGD block – qHTS Assay for Inhibitors of HPGD (15-Hydroxyprostaglandin Dehydrogenase). 15-hydroxyprostaglandin dehydrogenase [NAD(+)] (Homo sapiens), P15428. purified HPGD, NADH fluorescence kinetic, PGE2 substrate. Potency, µM, for inactives: at the top dose activity change, negative = inhibition, usual class: inhibitors. hit rate 4.3% among 150,000; note: potency is the fitted concentration of half-maximal effect
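NADH formation kinetics: reaction with 30 uM PGE2 and 1 mM NAD+ (final), 20 nM enzyme, Tris-HCl pH 8 with Tween 20, after 15 min compound preincubation at room temperature. Fluorescence change, last versus first of five reads.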
* = called active by the depositor; ? = inconclusive; · = no result given; [ ] = remark or other dose. The list is not random: actives were taken first. Their share in the collection is about 10%. Unless noted, calls come from the whole dose curve; as a rule, active = well fitted inhibition curve with a large enough effect (not every such curve was filed as active); inconclusive = small, poorly fitted or top-dose-only effect, or another doubt; inactive = no such curve, though single readings can be large or run the other way. Unless noted, % is set by controls: 0 for no effect and ±100 for the full control effect.

SMILES | PNC inhibitor | ALDH1A1 inh | 12-hLO inh | Lamin A splicing | HPGD block
Cc1cc(Br)ccc1SCC(=O)OCC(=O)N1CCN(C(=O)c2ccco2)CC1 | -9 | ? | -8% | 6% | ?
CC(/C=N/n1c(-c2ccc(C)cc2)n[nH]c1=S)=C\c1ccco1 | -5 | ? | -6% | ? | 2.5µM*
COc1ccc(-c2nnc(OCc3ccccc3)c3ccccc23)cc1 | -88* | ? | -1% | ? | -21%
COc1ccc(C(=O)NC(=S)NNC(=O)c2cnccn2)cc1 | 30 | 18µM* | -1% | ? | ?
COc1ccc(-n2nnnc2-c2cccc(OC)c2)cc1 | -83* | 2% | 2% | ? | -10%
CCOC(=O)C1=C(C)OC(N)=C(C#N)C1c1ccc(C)o1 (configuration not stated) | 56 | ? | -4% | 2% | -28%
Cc1ccc(Nc2ccc(N3CCN(C(=O)c4cccc([N+](=O)[O-])c4)CC3)nn2)cc1 | · | · | · | 2%[46 µM] | ·
NC(=O)CSc1nc2cc3c(cc2c(=O)n1CCCCCC(=O)NCc1ccc2c(c1)OCO2)OCO3 | · | · | · | -2%[46 µM] | ·
Cc1ccc(C(=O)NC(=S)Nc2cccc(NC(=O)c3ccccc3)c2)cc1[N+](=O)[O-] | -93* | 16µM* | ? | ? | -14%
Cc1ccc(-n2ncc3c(NCCC4=CCCCC4)ncnc32)cc1 | · | · | · | -22%[46 µM] | ·
C[C@@H]1NCC[C@H](CC(=O)O)[C@H]1CC(=O)O | · | 6%[13.5 µM] | 3%[11.4 µM] | · | -9%
[N-]=[N+]=Nc1nc2c(N)ncnc2n1C1OC(CO)C(O)C1O (configuration not stated) | · | 3% | 11% | ? | -10%
CCOC(=O)c1cccc(NC(=O)CCS(=O)(=O)c2cccs2)c1 | 44 | 20µM* | -4% | 7% | -9%
O=c1c2sccc2nc(SCc2ccc([N+](=O)[O-])cc2)n1Cc1ccccn1 | -84* | 2% | -1% | ? | -5%
O=C(c1cc2ncc(Br)cn2n1)N1CCN(C(=O)c2ccco2)CC1 | -15 | 25µM* | -6% | 28% | -23%
CC(=O)C1=C(C)NC(SCc2cccc3ccccc23)=C(C#N)C1c1ccco1 (configuration not stated) | 6 | ? | -13% | ? | ?
Cc1ccc(C)c(NC(=O)C2=CCN(S(=O)(=O)c3ccc(F)cc3)CC2)c1 | -8 | 12% | 1% | -8% | -3%
OC[C@H](CCc1c[nH]c2ccccc12)c1c[nH]c2ccccc12 | · | ? | ? | · | -29%
CCCCOc1ccc(C2C(=O)N(C3CCCCC3)CC(=O)N2C2CCCCC2)cc1 (configuration not stated) | · | · | · | -8%[46 µM] | ·
Cc1ccc(/C=N/Nc2cccc(C(=O)O)c2)s1 | ? | -5% | 2% | -7% | -14%
CCn1ccc2cc(S(=O)(=O)N3CCC(C(=O)NCCOC)CC3)ccc21 | · | · | · | 16%[46 µM] | ·
COC(=O)c1cc(=O)n(Cc2cccs2)c(=NCc2cccs2)s1 | 12 | 0.32µM* | -4% | 15% | -15%
COC(=O)C1CCN(S(=O)(=O)c2ccc(NC(C)=O)cc2)CC1 | -28 | 6% | 1% | 7% | 1%
C/C(=N\NS(=O)(=O)c1ccc(C)c([N+](=O)[O-])c1)c1cccs1 | · | 32µM* | · | -12%[46 µM] | ·
COc1cc(C2CC(=O)N3CN(Cc4ccco4)CSC3=C2C#N)ccc1OCc1ccccc1 (configuration not stated) | -23 | 7.9µM* | -19% | -3% | 25µM*
O=C(O)CCN1C(=O)/C(=C/c2ccc(-c3nc4ccccc4s3)o2)SC1=S | -14 | 3.5µM* | -8% | -5% | 13µM*
CCn1c(SCC(=O)N2CCCC2)nc2ccccc2c1=O | 8 | -5% | 2% | -8% | ?
CCOC(=O)c1c(NC(=O)C2CCCO2)sc(C)c1C (configuration not stated) | · | 14µM* | · | · | ·

Source: PubChem (National Center for Advancing Translational Sciences (NCATS))
